Experimental data from PMC5540273 (PLoS ONE, 2017).

Experiments:
Conditions in all cases: concentration: 1 μM, replicates: in singlicate; n = 1
[1] = tested on: CDKL3
[2] = tested on: CDKL5
[3] = tested on: CHEK1
[4] = tested on: CHEK2
[5] = tested on: CIT
[6] = tested on: CLK1
[7] = tested on: CLK2
[8] = tested on: CLK3
[9] = tested on: CLK4
[10] = tested on: CSF1R-autoinhibited
[11] = tested on: CSF1R
[12] = tested on: CSK
[13] = tested on: CSNK1A1L
[14] = tested on: CSNK1A1
[15] = tested on: CSNK1D
[16] = tested on: CSNK1E
[17] = tested on: CSNK1G1
[18] = tested on: CSNK1G2
[19] = tested on: CSNK1G3
[20] = tested on: CSNK2A1
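Further: KINOMEscan kinase panel screen.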

Row | Structure (SMILES) | %Inh [1] [%] | %Inh [2] [%] | %Inh [3] [%] | %Inh [4] [%] | %Inh [5] [%] | %Inh [6] [%] | %Inh [7] [%] | %Inh [8] [%] | %Inh [9] [%] | %Inh [10] [%] | %Inh [11] [%] | %Inh [12] [%] | %Inh [13] [%] | %Inh [14] [%] | %Inh [15] [%] | %Inh [16] [%] | %Inh [17] [%] | %Inh [18] [%] | %Inh [19] [%] | %Inh [20] [%]
1 | O=C(Nc1ccc2c(c1)OCO2)NC1CCN(c2ccnc(NCc3ccc(F)cc3)n2)CC1 [GSK1379859] | 0 | 3 | 19 | 0 | 0 | 23 | 0 | 0 | 10 | 0 | 0 | 0 | 15 | 0 | 0 | 36 | 0 | 0 | 20 | 0
2 | CCc1ccc(-c2ccc3c(c2)-c2nn(C)cc2S(=O)(=O)N3C)cc1 | 0 | 0 | 0 | 0 | 0 | 0 | 13 | 0 | 0 | 2 | 0 | 2 | 0 | 2 | 0 | 0 | 0 | 7 | 0 | 0
3 | CN(C)c1cc(-c2ccc3c(N)n[nH]c3c2)nc(N)n1 [GSK2219329] | 0 | 0 | 0 | 0 | 23 | 45 | 12 | 0 | 51 | 0 | 2 | 0 | 0 | 0 | 25 | 27 | 0 | 2 | 16 | 0
4 | COc1cc2ncn(-c3cc(OCc4ccncc4Br)c(C(N)=O)s3)c2cc1OC [GW854278] | 0 | 0 | 0 | 10 | 3 | 10 | 38 | 0 | 0 | 0 | 0 | 6 | 10 | 0 | 8 | 0 | 18 | 0 | 0 | 0
5 | CCCNC(=O)Nc1ccc(Oc2ncnc3ccn(C)c23)cc1 | 18 | 7 | 0 | 0 | 1 | 0 | 0 | 0 | 4 | 7 | 29 | 0 | 7 | 10 | 9 | 0 | 2 | 11 | 0 | 0
6 | Nc1nccc2scc(-c3ccc4c(c3)CCN4C(=O)Cc3ccccc3)c12 [GSK2576924] | 0 | 0 | 0 | 0 | 46 | 34 | 19 | 0 | 25 | 0 | 78 | 0 | 0 | 0 | 13 | 6 | 7 | 0 | 26 | 5
7 | Cc1cccc(-c2nc(Nc3ccc4c(cnn4C)c3)c3ccccc3n2)n1 [GW876731] | 12 | 0 | 0 | 0 | 12 | 0 | 10 | 0 | 0 | 0 | 29 | 2 | 0 | 0 | 50 | 37 | 18 | 10 | 0 | 0
8 | Nc1nc(-c2ccccc2F)c(-c2ccnc3ccccc23)s1 [GW560459] | 0 | 0 | 0 | 14 | 30 | 12 | 0 | 8 | 7 | 24 | 0 | 0 | 7 | 72 | 66 | 51 | 13 | 1 | 25 | 0
9 | Cc1ccccc1COc1cc(-n2cnc3cc(Cl)ccc32)sc1C(N)=O [GW813349] | 23 | 2 | 0 | 0 | 21 | 18 | 3 | 0 | 6 | 0 | 0 | 0 | 0 | 24 | 1 | 2 | 0 | 7 | 8 | 5
10 | COc1cc(OC)cc(-c2cc3cnc(N)nc3nc2NC(=O)NC(C)(C)C)c1 | 2 | 0 | 0 | 10 | 0 | 30 | 0 | 0 | 7 | 0 | 73 | 0 | 0 | 36 | 0 | 0 | 0 | 0 | 32 | 0
11 | Nc1ncnc2c1ncn2-c1ccc(Cl)cc1 [AH2635] | 0 | 0 | 0 | 0 | 26 | 28 | 19 | 0 | 3 | 0 | 11 | 0 | 12 | 0 | 9 | 46 | 0 | 0 | 17 | 0
12 | COc1ccc(CNC(=O)NC2CCN(c3ccnc(Nc4ccc(F)cc4)n3)C2)cc1 (stereo not drawn) [GSK1379706] | 0 | 0 | 8 | 48 | 9 | 16 | 0 | 0 | 8 | 50 | 16 | 5 | 12 | 25 | 29 | 15 | 21 | 0 | 23 | 4
13 | Nc1ncnc2c1ncn2-c1cccc2ccccc12 [SKF-97184] | 26 | 3 | 0 | 17 | 35 | 0 | 3 | 6 | 0 | 33 | 3 | 0 | 0 | 0 | 0 | 11 | 0 | 0 | 0 | 0
14 | CCn1c(-c2nonc2N)nc2ccccc21 [SB-693162/GW549034] | 3 | 25 | 0 | 0 | 31 | 0 | 0 | 0 | 0 | 8 | 0 | 5 | 0 | 6 | 7 | 0 | 0 | 0 | 0 | 21
15 | Cl.NS(=O)(=O)c1cccc(Nc2cc(-c3ccc(F)cc3)n[nH]2)c1 [GW824645] | 1 | 0 | 0 | 0 | 2 | 0 | 0 | 0 | 0 | 0 | 9 | 0 | 0 | 3 | 0 | 19 | 3 | 0 | 0 | 0
16 | COc1cc(Nc2ccnc3ccc(C(F)(F)F)cc23)cc(OC)c1OC [GW577382] | 8 | 0 | 0 | 0 | 11 | 25 | 0 | 0 | 14 | 14 | 8 | 3 | 19 | 36 | 21 | 9 | 3 | 0 | 27 | 10
17 | COC(=O)c1c(-c2ccccc2)c2cc(Br)ccc2c(=O)n1Cc1ccc(NC(=O)CCC(=O)O)cc1 | 12 | 6 | 0 | 25 | 33 | 0 | 0 | 0 | 17 | 0 | 9 | 0 | 18 | 16 | 0 | 0 | 0 | 11 | 0 | 11
18 | Cc1cccc(-c2cc(-c3c[nH]nc3-c3ccccn3)ccn2)c1 [GW679395] | 0 | 0 | 0 | 0 | 45 | 18 | 2 | 0 | 6 | 0 | 53 | 0 | 2 | 0 | 25 | 10 | 8 | 0 | 6 | 0

Row | Structure (SMILES) | %Inh [1] [%] | %Inh [2] [%] | %Inh [3] [%] | %Inh [4] [%] | %Inh [5] [%] | %Inh [6] [%] | %Inh [7] [%] | %Inh [8] [%] | %Inh [9] [%] | %Inh [10] [%] | %Inh [11] [%] | %Inh [12] [%] | %Inh [13] [%] | %Inh [14] [%] | %Inh [15] [%] | %Inh [16] [%] | %Inh [17] [%] | %Inh [18] [%] | %Inh [19] [%] | %Inh [20] [%]
19 | O=C(NCCNc1ccnc(Nc2ccc(F)cc2)n1)Nc1ccc2c(c1)OCO2 [GSK1379882] | 0 | 4 | 0 | 18 | 44 | 17 | 13 | 9 | 17 | 13 | 18 | 2 | 0 | 0 | 2 | 42 | 3 | 0 | 22 | 3
20 | CCC(=O)c1c(-c2ccccc2)c2cc(Cl)ccc2c(=O)n1Cc1cc(S(C)(=O)=O)n(CC(N)=O)n1 | 16 | 0 | 0 | 0 | 11 | 0 | 7 | 0 | 63 | 0 | 0 | 4 | 0 | 0 | 0 | 0 | 0 | 0 | 0 | 0
21 | CCC(=O)c1c(-c2ccccc2)c2cc(Cl)ccc2c(=O)n1Cc1cc(S(C)(=O)=O)n(CC(F)F)n1 | 2 | 8 | 13 | 0 | 0 | 8 | 0 | 0 | 0 | 0 | 10 | 73 | 0 | 0 | 0 | 1 | 0 | 7 | 0 | 0
22 | Cc1cc(Nc2nc(-c3cccc(C)n3)nc3ccccc23)ccn1 [GW872411] | 0 | 0 | 0 | 0 | 0 | 11 | 0 | 0 | 0 | 0 | 0 | 0 | 0 | 0 | 35 | 31 | 3 | 0 | 0 | 0
23 | O=C(Nc1n[nH]c2nc(-c3ccccc3)c(Br)cc12)C1CC1 [SB-708998] | 0 | 0 | 15 | 0 | 19 | 17 | 0 | 0 | 21 | 0 | 0 | 0 | 0 | 6 | 0 | 0 | 10 | 2 | 15 | 6
24 | CCC(=O)c1c(-c2ccccc2)c2cc(Cl)ccc2c(=O)n1Cc1cc(S(C)(=O)=O)n(CCC(C)(C)O)n1 | 17 | 40 | 13 | 19 | 2 | 0 | 1 | 9 | 2 | 6 | 16 | 0 | 0 | 31 | 8 | 0 | 21 | 15 | 0 | 17
25 | COc1cc2nccc(Nc3ccc(OCc4ccc(NC(C)=O)cc4)cc3)c2cc1OC.Cl [GW440135] | 20 | 0 | 0 | 0 | 0 | 8 | 0 | 10 | 0 | 25 | 73 | 0 | 15 | 0 | 0 | 16 | 0 | 0 | 15 | 5
26 | COc1cc2ncn(-c3cc(OCCCc4ccccc4)c(C(N)=O)s3)c2cc1OC [GSK205189] | 0 | 2 | 0 | 0 | 10 | 19 | 0 | 0 | 9 | 0 | 0 | 0 | 5 | 23 | 1 | 2 | 1 | 2 | 21 | 0
27 | COc1cc2nccc(Nc3cccc(Oc4ccccc4)c3)c2cc1OC.Cl [GW284543] | 0 | 0 | 0 | 0 | 0 | 21 | 0 | 0 | 0 | 32 | 0 | 11 | 12 | 0 | 0 | 5 | 0 | 0 | 26 | 0
28 | Cn1c(=O)c(F)c(Nc2ccc(I)cc2F)c2c(=O)n(OC[C@H](O)CO)cnc21 | 7 | 0 | 0 | 0 | 17 | 7 | 16 | 17 | 0 | 0 | 21 | 20 | 0 | 36 | 12 | 25 | 11 | 20 | 4 | 0
29 | Cc1nnc(-c2ccc(C)c(-c3ccc(C(=O)O)cc3)c2)o1 [GW608005] | 0 | 0 | 5 | 0 | 32 | 10 | 0 | 0 | 0 | 0 | 0 | 0 | 0 | 0 | 0 | 8 | 7 | 0 | 9 | 21
30 | C[C@@H]1CC[C@H](C(=O)NC2CCCCC2)CN1c1cc(-c2ccc3c(N)n[nH]c3c2)nc(N)n1 [GSK2291363] | 0 | 4 | 0 | 22 | 24 | 40 | 26 | 16 | 35 | 31 | 26 | 0 | 12 | 0 | 17 | 24 | 14 | 3 | 30 | 21
31 | CN1C(=O)C(Nc2ccccc2)=C(c2ccccc2)C1=O [SB-300079] | 19 | 0 | 0 | 0 | 4 | 0 | 18 | 0 | 0 | 0 | 16 | 0 | 0 | 0 | 0 | 0 | 0 | 0 | 0 | 0
32 | COc1ccc(Nc2nccc(N3CCC(NS(=O)(=O)c4ccc(NC(C)=O)cc4)C3)n2)cc1 (stereo not drawn) [GSK1379729] | 4 | 0 | 14 | 0 | 22 | 25 | 0 | 0 | 27 | 0 | 1 | 0 | 13 | 32 | 17 | 25 | 6 | 18 | 28 | 15
33 | COC(=O)c1c(-c2ccccc2)c2cc(C)ccc2c(=O)n1Cc1ccccc1 | 0 | 0 | 0 | 0 | 0 | 0 | 0 | 0 | 0 | 0 | 17 | 0 | 0 | 0 | 0 | 0 | 0 | 5 | 0 | 0
34 | CN1C(=O)C(Nc2cc(Cl)c(O)c(Cl)c2)=C(c2ccc(Cl)cc2)C1=O [SB-404321] | 0 | 0 | 0 | 0 | 38 | 22 | 0 | 0 | 0 | 0 | 0 | 0 | 0 | 0 | 0 | 0 | 0 | 0 | 6 | 0
35 | Cc1c(Cn2c(C)nn3c(=O)cc(N4CCO[C@H](C)C4)nc23)cccc1C(F)(F)F [GSK2373690] | 0 | 7 | 2 | 0 | 1 | 27 | 16 | 23 | 32 | 0 | 51 | 0 | 2 | 23 | 25 | 20 | 67 | 0 | 21 | 0
36 | O=C(Nc1n[nH]c2cc(-c3ccccc3F)ccc12)C1CC1 [SB-733371] | 14 | 0 | 0 | 13 | 7 | 2 | 0 | 14 | 0 | 0 | 0 | 0 | 15 | 0 | 0 | 14 | 0 | 0 | 10 | 3
